Results filed as inconclusive are left out. Activity calls are given as the source filed them. Rule for the calls, unless noted: active = hit-call score of the fitted dose curve at least 0.9, where 1 is the maximum; inactive = score below 0.9.

The nature of assay [1]: ATG_TCF_b_cat_CIS: Attagene CIS-FACTORIAL HepG2 Assay for human T-Cell-Factor with beta-catenin (TCF/b-cat) (AID 2282965). Particulars: HepG2 TCF/beta-catenin cis-reporter transcription, actives raise or lower the signal. In a few lines:
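HepG2 cells transiently transfected with cis-promoter-driven multiplexed reporter units; reporter mRNA measured 24 h after dosing by RT-PCR, FAM labelling, HpaI digestion and capillary electrophoresis. Bidirectional fitting relative to DMSO baseline.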

Assay [2] is described as follows: ATG_TAL_CIS: Attagene CIS-FACTORIAL HepG2 Assay for human TAL Basal Promoter (AID 2282966).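 Note: background control endpoint measuring basal TAL promoter reporter mRNA not a specific factor.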 Particulars: HepG2 Attagene cis-factorial TAL promoter reporter; actives raise or lower the signal. In a few lines: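 Fluorescence of labelled reporter cDNA fragments, resolved by capillary electrophoresis, gave the readout. Human HepG2 liver cells carried transiently transfected cis-element reporter units and were treated for 24 hours; activity was fitted bidirectionally against DMSO.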

Assay [3] in a line: ATG_TGFb_CIS: Attagene CIS-FACTORIAL HepG2 Assay for human Transforming Growth Factor (TGF) (AID 2282967). Particulars: HepG2 Attagene CIS TGFb reporter, mRNA transcription; actives raise or lower the signal. In a few lines:
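Cells were dosed for 24 hours, after which total RNA was reverse-transcribed and reporter sequences amplified, labeled and sized by capillary electrophoresis. Activity was fitted in both directions against DMSO.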

Assay [4] in a line: ATG_VDRE_CIS: Attagene CIS-FACTORIAL HepG2 Assay for human Vitamin D Receptor Element (VDRE) (AID 2282968). Particulars: HepG2 VDRE cis-reporter transcription, actives raise or lower the signal. In a few lines: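 Transiently transfected HepG2 cells carrying cis-regulated reporter transcription units were exposed for 24 h. Reporter mRNA was measured by RT-PCR with fluorescent labelling and capillary electrophoresis, and fitted in both directions against DMSO.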

Assay [5] deals with Estrogen receptor (Homo sapiens) (UniProt P03372). Put plainly: ATG_ERa_TRANS: Attagene TRANS-FACTORIAL HepG2 Assay for human Estrogen Receptor alpha (ERa) (AID 2282970; active = hit-call score of the fitted dose curve at least 0.9, where 1 is the maximum). Particulars: HepG2 Attagene TRANS ERa GAL4 reporter, mRNA. In a few lines:
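Human liver HepG2, transient transfection of multiple GAL4-UAS reporter units; TRANS format (exogenous NR-Gal4 chimera). 24 h dosing. Readout: reporter mRNA, RT-PCR, 6-FAM primer extension, HpaI digest, capillary electrophoresis. Positive direction vs DMSO.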

Assay [6] deals with Steroid hormone receptor ERR1 (Homo sapiens) (UniProt P11474). As to the kind of experiment: ATG_ERRa_TRANS: Attagene TRANS-FACTORIAL HepG2 Assay for human Estrogen-Related Receptor alpha (ERRa) (AID 2282971; active = hit-call score of the fitted dose curve at least 0.9, where 1 is the maximum). The following applies: HepG2 Attagene TRANS reporter, ERRa transactivation. In a few lines:
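Reporter transcript induction was quantified by RT-PCR and capillary electrophoresis of FAM-labelled, HpaI-cut products after 24 h treatment of HepG2 cells carrying transiently transfected GAL4-UAS reporter units and an exogenous ERRa-Gal4 fusion; activity scored as increase over DMSO.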

The target of assay [7] is X-box-binding protein 1 (Homo sapiens) (UniProt P17861). Put plainly: ATG_Xbp1_CIS: Attagene CIS-FACTORIAL HepG2 Assay for human X-box Binding Protein 1 (XBP1) (AID 2282972). Particulars: HepG2 XBP1 cis-element reporter, Attagene multiplex; actives raise or lower the signal. In a few lines: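 HepG2 cells transiently transfected with multiple cis-element reporter units report endogenous TF activity; 24 h exposure, then reporter mRNA measured by RT-PCR, 6-FAM labelling, HpaI digestion and capillary electrophoresis. Bidirectional fitting versus DMSO.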
Chain of X-box-binding protein 1 (Homo sapiens) (P17861 whole entry, looked up): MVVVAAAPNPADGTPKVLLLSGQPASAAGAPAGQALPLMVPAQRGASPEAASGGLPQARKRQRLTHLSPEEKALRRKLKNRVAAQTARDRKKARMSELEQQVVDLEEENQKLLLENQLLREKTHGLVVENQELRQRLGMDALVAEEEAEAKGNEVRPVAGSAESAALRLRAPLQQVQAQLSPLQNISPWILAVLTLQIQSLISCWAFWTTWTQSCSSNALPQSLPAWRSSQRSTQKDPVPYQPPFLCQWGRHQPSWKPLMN

A short description of assay [8]: ATG_M_19_TRANS: Attagene TRANS-FACTORIAL HepG2 Assay for M19 Transcription Factor (Internal Marker) (AID 2282974; active = hit-call score of the fitted dose curve at least 0.9, where 1 is the maximum). Particulars: HepG2 Attagene TRANS-FACTORIAL M19 internal marker reporter. In a few lines: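 Transfected HepG2 (GAL4-UAS MRTUs), 24 h compound, TriZol RNA, DNase-treated RT, reporter PCR, FAM label, HpaI digest, CE fluorescence; gain vs DMSO.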
Assay [9] is described as follows: ATG_GAL4_TRANS: Attagene TRANS-FACTORIAL HepG2 Assay for GAL4 (Internal Marker) (AID 2282976; active = hit-call score of the fitted dose curve at least 0.9, where 1 is the maximum). Particulars: HepG2 Attagene TRANS GAL4 internal marker reporter. In a few lines: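 First, HepG2 cells were transfected with reporter units under GAL4-UAS control. Next, they were treated with chemical for 24 h. Finally, RNA was reverse-transcribed, PCR-amplified, FAM-labelled and resolved by capillary electrophoresis, with induction scored against DMSO.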

Assay [10] concerns the target Nuclear receptor subfamily 1 group I member 3 (Homo sapiens) (UniProt Q14994). As to the kind of experiment: ATG_CAR_TRANS: Attagene TRANS-FACTORIAL HepG2 Assay for human Constitutive Androstane Receptor (CAR) (AID 2282969; active = hit-call score of the fitted dose curve at least 0.9, where 1 is the maximum;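 note: activators raise reporter mRNA above DMSO so AC50 marks induction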). Particulars: HepG2 Attagene TRANS-FACTORIAL CAR reporter. In a few lines: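 HepG2 cells transiently transfected with GAL4-UAS reporter units; TRANS format reads activity of exogenous chimeric NR-Gal4 protein. After 24 h dosing, reporter mRNA quantified by RT-PCR, 6-FAM labelling and capillary electrophoresis; gain of signal fitted against DMSO.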

Chain of Nuclear receptor subfamily 1 group I member 3 (Homo sapiens) (Q14994 whole entry, looked up, the tested form may be a part): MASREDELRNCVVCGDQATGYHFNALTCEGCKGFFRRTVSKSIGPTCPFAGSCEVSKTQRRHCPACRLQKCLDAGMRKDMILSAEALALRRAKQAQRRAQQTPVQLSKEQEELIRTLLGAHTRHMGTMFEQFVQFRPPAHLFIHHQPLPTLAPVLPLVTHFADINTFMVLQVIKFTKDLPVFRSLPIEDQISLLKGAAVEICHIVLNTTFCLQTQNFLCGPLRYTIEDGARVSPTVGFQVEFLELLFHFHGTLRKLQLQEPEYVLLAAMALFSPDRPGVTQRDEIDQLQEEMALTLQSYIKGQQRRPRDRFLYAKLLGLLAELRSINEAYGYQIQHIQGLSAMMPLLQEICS
Chain of Estrogen receptor (Homo sapiens) (P03372 whole entry, looked up, the tested form may be a part): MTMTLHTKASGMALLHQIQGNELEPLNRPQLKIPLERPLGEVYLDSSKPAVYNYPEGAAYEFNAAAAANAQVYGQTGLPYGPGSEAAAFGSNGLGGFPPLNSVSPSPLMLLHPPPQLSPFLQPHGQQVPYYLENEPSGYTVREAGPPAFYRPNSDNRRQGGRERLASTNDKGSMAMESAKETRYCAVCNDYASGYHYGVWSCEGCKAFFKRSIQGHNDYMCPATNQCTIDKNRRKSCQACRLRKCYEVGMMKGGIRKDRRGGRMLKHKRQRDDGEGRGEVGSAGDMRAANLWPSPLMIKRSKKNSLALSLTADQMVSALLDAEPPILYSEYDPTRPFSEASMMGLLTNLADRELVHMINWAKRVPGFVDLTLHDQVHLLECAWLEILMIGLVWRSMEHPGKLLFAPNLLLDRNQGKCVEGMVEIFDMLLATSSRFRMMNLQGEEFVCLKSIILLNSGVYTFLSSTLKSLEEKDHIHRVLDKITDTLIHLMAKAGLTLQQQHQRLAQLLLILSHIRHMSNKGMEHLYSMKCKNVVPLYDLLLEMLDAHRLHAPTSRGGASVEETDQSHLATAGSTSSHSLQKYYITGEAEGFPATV
Chain of Steroid hormone receptor ERR1 (Homo sapiens) (P11474 whole entry, looked up, the tested form may be a part): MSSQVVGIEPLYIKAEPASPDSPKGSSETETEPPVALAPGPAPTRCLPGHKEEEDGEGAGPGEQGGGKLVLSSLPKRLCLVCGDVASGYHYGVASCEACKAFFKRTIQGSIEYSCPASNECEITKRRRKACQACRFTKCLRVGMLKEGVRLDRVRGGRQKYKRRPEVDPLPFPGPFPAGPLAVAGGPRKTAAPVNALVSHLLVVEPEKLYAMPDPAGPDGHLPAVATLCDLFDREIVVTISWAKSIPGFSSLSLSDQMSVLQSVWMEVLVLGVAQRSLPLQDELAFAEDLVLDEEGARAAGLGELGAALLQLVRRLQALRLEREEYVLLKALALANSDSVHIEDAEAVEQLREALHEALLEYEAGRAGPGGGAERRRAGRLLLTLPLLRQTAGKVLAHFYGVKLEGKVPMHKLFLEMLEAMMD

For `CC(O)CN` (stereo unspecified), the outcome in assay [1], in [2], in assay [3], in [4], in assay [5] and in assay [6] was inactive. The molecule was classed as inactive in [7], in [8] and in assay [9].

With `CCCc1ccc(O)cc1`, the molecule was called inactive in assay [1], in assay [2], in [3], in assay [4] and in assay [7]. Moreover, the concentration at half-maximal activity (AC50) (as a rule, the midpoint of the concentration-response curve, whichever way the signal moves) in assay [5] is 12 µM (active).

Take `CC(C)OB(OC(C)C)OC(C)C`: the molecule was called inactive in assay [1], in [2], in assay [3], in assay [4], in assay [10] and in assay [7]. In addition, the molecule was called inactive in [8] and in assay [9].

Regarding `CCCCCC1C(=O)CCC1CC(=O)OC` (stereo unspecified), the outcome in [1], in assay [2], in [3], in [4], in assay [5] and in [7] was inactive.

As for `CC1=CC[C@@H](C(C)(C)O)CC1`, the molecule was classed as inactive in assay [1], in assay [2], in assay [3], in [4], in assay [5] and in assay [7].

On to `CCCCCCC(O)CCOC(C)=O` (stereo unspecified), for which the outcome in assay [1], in assay [2], in assay [3], in assay [4], in assay [5] and in assay [6] was inactive. Moreover, the molecule was classed as inactive in assay [7] and in [9].

For the molecule `CCCCCCCCCO`, the result in assay [1], in [2], in assay [3], in [4], in assay [5] and in assay [6] was inactive. The molecule was classed as inactive in assay [7], in [8] and in assay [9].

As for `CCCCN(CCO)CCO`, the molecule was called inactive in assay [1], in assay [2], in [3], in assay [4], in assay [5] and in [7].

Take `Nc1cc([N+](=O)[O-])ccc1C(=O)O`: the call in assay [1], in [2], in assay [3], in assay [4], in assay [10] and in assay [7] was inactive. Also, the outcome in [8] was inactive.

On to `CCC(C)(C)C1CCC(=O)CC1`, for which the result in assay [1], in [2], in [3], in [4], in assay [6] and in assay [7] was inactive. The result in assay [8] and in [9] was inactive. In addition, the concentration at half-maximal activity (AC50) in assay [5] is 28.2 µM (active).

On to `O=C1CCC(=O)N1`, for which the result in assay [1], in assay [2], in [3], in [4], in assay [5] and in assay [6] was inactive. Also, the result in [7] and in assay [8] was inactive.

Take `CCCCCCCCCCCCCC(=O)OCC`: the outcome in assay [1], in [2], in assay [3], in assay [4], in assay [10] and in assay [7] was inactive. For the same molecule, the molecule was classed as inactive in assay [8].

For the molecule `O=S(=O)(O)c1cc(S(=O)(=O)O)c2c(N=Nc3ccccc3)c(O)ccc2c1`, the molecule was classed as inactive in assay [1], in assay [2], in assay [3], in assay [4], in assay [10] and in assay [7]. Besides, in assay [9], the molecule was classed as inactive.

Turning to `CCCCCCOc1ccc(O)cc1`, the AC50 in assay [1] was 20.5 µM (active); in assay [4], 33.4 µM (active); in assay [5], 2.85 µM (active). Further, the molecule was classed as inactive in assay [2], in assay [3] and in [7].

For `Nc1ccc(O)c(N)c1`, the molecule was classed as inactive in assay [1], in assay [2], in [3], in assay [4], in assay [6] and in assay [7]. Also, the molecule was classed as inactive in assay [8] and in [9].

On to `CC(=N[Si](C)(C)C)O[Si](C)(C)C`, for which the result in [1], in assay [2], in assay [3], in assay [4], in [5] and in assay [7] was inactive. Moreover, the molecule was called inactive in assay [8] and in [9].

For `FC(F)(F)c1ccc(Cl)c(Cl)c1`, the call in [1], in assay [2], in assay [3], in [4], in assay [5] and in assay [7] was inactive. Further, the molecule was classed as inactive in [8].

In the case of `CCCC1CCC(=O)CC1`, the outcome in assay [1], in assay [2], in assay [3], in assay [4], in assay [5] and in assay [7] was inactive. The result in assay [8] was inactive.

Consider `CN(C)C(=O)Nc1ccccc1`, for which the call in [1], in assay [2], in assay [3], in assay [4], in assay [5] and in assay [7] was inactive. For the same molecule, in assay [8], the result was inactive.

With `CC1=CCC(C(C)(C)O)CC1` (stereo unspecified), the result in assay [1], in assay [2], in [3], in assay [4], in assay [5] and in assay [7] was inactive. The molecule was classed as inactive in [8].

As for `CC/C=C\CCCCO`, the molecule was classed as inactive in [1], in assay [2], in assay [3], in assay [4], in [5] and in assay [7]. Further, the molecule was classed as inactive in assay [8] and in assay [9].

Consider `COc1ccccc1O`, for which the outcome in assay [1], in assay [2], in assay [3], in assay [4], in assay [5] and in [7] was inactive. The molecule was classed as inactive in assay [8] and in assay [9].

Turning to `CC(CO)(CO)[N+](=O)[O-]`, the molecule was classed as inactive in assay [1], in assay [2], in assay [3], in assay [4], in [5] and in assay [7]. Moreover, the result in assay [8] and in assay [9] was inactive.

For the molecule `O=C(O)CS`, the outcome in [1], in assay [2], in assay [3], in assay [4], in assay [6] and in [7] was inactive.

Regarding `CCCCCCCCCCCCOCCOS(=O)(=O)O`, the call in assay [1], in assay [2], in assay [3], in assay [4], in assay [6] and in assay [7] was inactive.

Regarding `CC(O)COCC(C)O` (stereo unspecified), the call in assay [1], in assay [2], in [3], in assay [4], in assay [5] and in [7] was inactive. In assay [9], the result was inactive.

Take `CCCCCCOC(C)=O`: the molecule was classed as inactive in assay [1], in assay [2], in assay [3], in assay [4], in [5] and in assay [7]. Moreover, the result in assay [9] was inactive.

On to `CC(C)=CC(=O)O`, for which the molecule was classed as inactive in assay [1], in assay [2], in assay [3], in [4], in assay [7] and in [9]. In addition, in [5], the AC50 was 49.1 µM (active).

In the case of `[Cl][Dy]([Cl])[Cl]`, the molecule was classed as inactive in [1], in [2], in assay [3], in assay [4], in assay [5] and in assay [7]. The result in assay [8] and in [9] was inactive.

Turning to `CC(=O)CCc1ccc(O)cc1`, the outcome in assay [1], in assay [2], in assay [3], in assay [4], in [5] and in assay [7] was inactive. In addition, the outcome in assay [8] and in assay [9] was inactive.

Regarding `CC(=O)C1=C(C)[C@@H]2C[C@@]3(C1)[C@H](C)CC[C@H]3C2(C)C`, the AC50 in [1] is 77.7 µM (active); in assay [4] it was 161 µM (active); in [5] it was 2.65 µM (active). Further, the call in [2], in [3], in assay [7] and in [8] was inactive.

The record behind these values is PubChem BioAssay (EPA / NIEHS).
